Compound activity from PubChem BioAssay.
Many of the other results were omitted from the sample, so hits are more common in it than they were.
LmPK inhibitor – inhibitors of Leishmania mexicana pyruvate kinase. Q27686. Potency, µM (top dose mostly 57.5 µM), for the others: at the highest dose activity change, negative = inhibition, most hits filed as inhibitors. 290,000 tested, 0.37% active. purified LmPK, Kinase-Glo ATP luminescence, 1 h. AID 1721; also: potency is read from the fitted curve at half-maximal effect; % is scaled to controls: 0 for no effect and ±100 for the full control effect
Target sequence (Q27686 whole entry, looked up): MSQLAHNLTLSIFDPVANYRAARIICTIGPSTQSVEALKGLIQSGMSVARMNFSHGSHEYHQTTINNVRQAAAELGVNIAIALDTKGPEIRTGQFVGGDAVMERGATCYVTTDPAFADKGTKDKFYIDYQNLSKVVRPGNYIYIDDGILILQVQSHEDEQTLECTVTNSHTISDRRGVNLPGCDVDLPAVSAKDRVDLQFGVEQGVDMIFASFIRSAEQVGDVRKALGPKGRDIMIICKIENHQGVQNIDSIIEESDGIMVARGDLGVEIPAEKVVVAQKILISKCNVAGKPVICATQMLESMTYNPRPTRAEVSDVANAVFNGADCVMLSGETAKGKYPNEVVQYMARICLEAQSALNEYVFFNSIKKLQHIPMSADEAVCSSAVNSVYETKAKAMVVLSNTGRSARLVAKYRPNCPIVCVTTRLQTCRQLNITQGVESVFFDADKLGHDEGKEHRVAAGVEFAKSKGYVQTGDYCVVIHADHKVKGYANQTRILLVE
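0.1 nM LmPK, 0.5 mM PEP, 0.1 mM ADP; 50 mM imidazole pH 7.2, 7 mM MgCl2, 50 mM KCl; 1 h RT. Kinase-Glo luminescence readout, normalized to no-enzyme (full inhibition) and uninhibited wells.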
CHX counter – counter-screen hit for Shiga toxin inhibitors, cycloheximide. cell reporter, cycloheximide protein synthesis inhibition counterscreen. 300,000 tested, 12% active. AID 2314. max response, %; in the data active = max response mostly above about 13%, no sharp cut-off; inactive = mostly below about 14%; also: read at 38.3 µM for the half of the compounds with a filed dose; 0% is about no effect
Shiga toxin inh – blocks Shiga toxin action in Vero cells. Vero cells, Shiga toxin protein synthesis inhibition reporter. inhibition, % at 38.7 µM. 290,000 tested, 9.2% active. AID 2315; in the data active = inhibition mostly above about 28%, no sharp cut-off; inactive = mostly below about 43%; also: 0% is about no effect
FBPA Giardia inh – Giardia lamblia aldolase inhibition; 290,000 tested, 0.71% active; purified Giardia FBPA; A8B2U2; Potency, µM (top dose mostly 59.6 µM), for the others: at the highest dose activity, negative = inhibition, usual class: inhibitors; also: potency is read from the fitted curve at half-maximal effect; % is scaled to controls: 0 for no effect and ±100 for the full control effect; nearly all actives have a fitted effect of over 55% in size
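Giardia FBPA (40 nM reagent) was preincubated 10 min at RT with compound (up to 57.5 uM final), then substrate plus GAPDH/TPI/NAD/arsenate coupling system with diaphorase/resazurin was added; resorufin fluorescence (525/598 nm) was read after 20 min.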
TbPYK inhibitor – blocks Trypanosoma brucei pyruvate kinase | TbPYK enzyme, Kinase-Glo Plus ATP luminescence, 45 min | Potency, µM (titrated, usually from 76.8 µM), for inactives: at the top dose activity, negative = inhibition, most hits filed as inhibitors | 410,000 tested, 0.12% active; also: potency is read from the fitted curve at half-maximal effect; % is scaled to controls: 0 for no effect and ±100 for the full control effect; nearly all actives have a fitted effect of over 50% in size
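Luminescent Kinase-Glo Plus end-point after 45 min room-temperature reaction of T. brucei pyruvate kinase started with 130 uM ADP (final). Buffer TEA 50 mM pH 7.2 with KCl, MgCl2, BSA, Tween-20; titration-based qHTS with fitted concentration-effect curves.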
RE007 growth inh – less growth of the S. pombe RE007 Vpr strain; 360,000 tested, 0.21% active; AID 651644; Potency, µM (titrated, usually from 92.2 µM), inactives show at the top dose activity change, negative = less growth, actives largely listed as inhibitors; S. pombe RE007 Vpr strain, BacTiter-Glo ATP luminescence, 24 h; active = well fitted falling curve with a large enough effect; also: potency is read from the fitted curve at half-maximal effect; % is scaled to controls: 0 for no effect and ±100 for the full control effect; nearly all actives have a fitted effect of over 50% in size
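Fission yeast RE007 carrying one integrated HIV-1 vpr copy, seeded at OD 0.01 in PMG+AL medium with 23 nL pinned compound. Grown 24 h at 30 degrees; viability read by BacTiter-Glo luminescence after 5 min.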
* hit, by the source's call; [ ] = dose if it differs, or a comment. Unless noted, calls follow the shape of the dose curve; as a rule, active = well fitted curve in the direction sought with a large enough effect; inconclusive = small, poorly fitted or top-dose-only effect, or another doubt; inactive = no such curve, though single readings can be large; an effect the other way counts as inactive or inconclusive.

For Cc1ccnc(SCC(=O)c2ccc(Br)cc2)c1C#N the results were LmPK inhibitor 2%, CHX counter 84*, Shiga toxin inh 96*, FBPA Giardia inh 3%, TbPYK inhibitor -21% and RE007 growth inh -1%.
`C/C(=N\NC(=O)c1cccc(Cl)c1)c1cccc(NC(=O)c2ccco2)c1` gave LmPK inhibitor 7%, CHX counter 24*, Shiga toxin inh 91*, FBPA Giardia inh -1%, TbPYK inhibitor -16% and RE007 growth inh -9%.
Screening CC(C)(C)CC(=O)NC1CC(=O)N(c2ccc3c(c2)OCCO3)C1 (configuration not stated) returned TbPYK inhibitor 0%.
For C=CCn1c(-c2ccc(N)cc2)nc2ccccc21 the results were LmPK inhibitor 3%, CHX counter 17, Shiga toxin inh 50*, FBPA Giardia inh -3%, TbPYK inhibitor 1% and RE007 growth inh 1%.
For Cc1ccccc1/C=N\NC(=O)c1csnn1 the results were LmPK inhibitor -18%, CHX counter 60*, Shiga toxin inh 112*, FBPA Giardia inh -8%, TbPYK inhibitor -19% and RE007 growth inh 1%.
`O=C(CC(=O)N/N=C/c1ccc(O)cc1)N/N=C/c1ccc(O)cc1` gave LmPK inhibitor -3%, CHX counter -2, Shiga toxin inh 27, FBPA Giardia inh -1%, TbPYK inhibitor -5% and RE007 growth inh -3%.
`CSc1ccccc1NC(=O)c1ccccc1` gave LmPK inhibitor -1%, CHX counter 8, Shiga toxin inh 2, FBPA Giardia inh 0%, TbPYK inhibitor -3% and RE007 growth inh -10%.
Screening Cc1cccc(N/N=C/c2ccccc2O)c1 returned LmPK inhibitor -5%, CHX counter 101*, Shiga toxin inh 98*, FBPA Giardia inh -10%, TbPYK inhibitor 7% and RE007 growth inh 21%.
Screening CC(C)(C)NC(=O)c1cccc(NC(=O)c2ccco2)c1 returned LmPK inhibitor 1%, CHX counter 13, Shiga toxin inh 41, FBPA Giardia inh 7%, TbPYK inhibitor 0% and RE007 growth inh inconclusive.
For O=[N+]([O-])c1cccc(-c2ccc3nnc(SCc4cccnc4)n3n2)c1 the results were TbPYK inhibitor 3% and RE007 growth inh 1%.
For CN(CC(=O)NCCc1ccccc1)S(=O)(=O)c1ccc(Br)cc1 the results were LmPK inhibitor 1%, CHX counter 8, Shiga toxin inh -22, FBPA Giardia inh 5% and RE007 growth inh -10%[3.69 µM].
COc1cc(CN(CC2CCCO2)C(=O)c2ccc(F)cc2)cc(OC)c1OC (configuration not stated) was read as TbPYK inhibitor -2%.
For Cc1c(C(=O)N(C)Cc2ccccc2)oc2c(Cl)cccc12 the results were LmPK inhibitor -1%, CHX counter -1, Shiga toxin inh -6, FBPA Giardia inh 1%, TbPYK inhibitor 3% and RE007 growth inh -10%.
COc1cc(C(=O)NCc2nnc(SCC(=O)Nc3nc4ccccc4s3)o2)cc(OC)c1OC was read as LmPK inhibitor 1%, CHX counter 14*, Shiga toxin inh 46*, FBPA Giardia inh 16%, TbPYK inhibitor -4% and RE007 growth inh 4%.
`CC(=O)Nc1cccc(OCCCNS(=O)(=O)c2ccc(F)cc2)c1` gave LmPK inhibitor 4%, CHX counter -2, Shiga toxin inh 9, FBPA Giardia inh 4%, TbPYK inhibitor 1% and RE007 growth inh -15%.
Screening Cc1ccc(S(=O)(=O)NC(=O)Nc2ccc(N(C)C)cc2)cc1 returned LmPK inhibitor -26%, CHX counter 55*, Shiga toxin inh 54*, TbPYK inhibitor -29% and RE007 growth inh -24%.
CCC(C)[C@H](NC(=O)[C@@H]1Cc2ccccc2CN1)C(=O)Nc1ccc2c(c1)OCO2 (some centres not stated) was read as LmPK inhibitor -4%, CHX counter 30*, Shiga toxin inh 38*, TbPYK inhibitor 0% and RE007 growth inh 11%.
For c1ccc2sc(Sc3ncnc4sccc34)nc2c1 the results were LmPK inhibitor -28%, CHX counter 42*, Shiga toxin inh 46*, FBPA Giardia inh -5%, TbPYK inhibitor 0% and RE007 growth inh -9%.
